The full list was thinned out, with hits kept by preference.
Tg IFNy HTS: inhibitors of Toxoplasma gondii growth with IFN-gamma. 3.8% of 69,000 active. activity change, negative = inhibition, % (concentration not given with the values). AID 1259416. Toxoplasma gondii growth in IFN-gamma-treated host cells; hits give low values; in the data active = activity change below about -70%, passing the limit was not always enough;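 note: host cells are HeLa cells infected with Toxoplasma gondii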
Numbers without * were called inactive; ! = not active in a repeat.

SMILES | Tg IFNy HTS
COc1cc(OC)c(S(=O)(=O)NCc2noc(C)n2)cc1Cl | 8
Cn1cccc1CN1CCC2(CCC(=O)N2Cc2ccncc2)CC1 | -12
O=C(NCCc1ccncc1)c1cc(Br)ccc1O | -76*
Cc1cccc(COc2cccnc2N)c1 | 42
NC1CCN(C(=O)c2cc3n(n2)CCN(Cc2ccccc2)C3)C1 (centres undefined) | -8
Cc1ccc(F)cc1S(=O)(=O)N1CCC(c2nc(C(=O)N3CCCC3)c(C)o2)CC1 | -82*
Cc1ccc(C(=O)N2CCN(S(=O)(=O)c3cc4c5c(c3)CCC(=O)N5CCC4)CC2)cc1C | -45
CC(C)CCN1C[C@H]2[C@H](C(=O)Nc3ccccc3)CCS(=O)(=O)[C@H]2C1 | -94*
COc1cc(C(=O)OCCCN2CCCN(CCCOC(=O)c3cc(OC)c(OC)c(OC)c3)CC2)cc(OC)c1OC | -7
CNC(=O)[C@H]1CC2CN(Cc3ccc4c(c3)OCO4)CC2N1C (some centres undefined) | -48
Nc1cc(-c2ccc(Cl)cc2)nc(N)n1 | 100
O=C(NCc1ccccc1)c1c(O)c2cccnc2n(-c2cccc(F)c2)c1=O | 52
CCn1c(C2CCCN(Cc3ccnn3-c3ccccc3)C2)nn(C)c1=O (centres undefined) | -23
CCOC(=O)N1CCC(N2Cc3ncccc3C2=O)CC1 | -3
CCOc1cccc(C2c3[nH]c4ccccc4c3CCN2C(=O)c2cccc(Cl)c2)c1 (centres undefined) | -122*
CCOC(=O)c1c(C)noc1-c1csc(COc2ccc(Cl)cc2)n1 | -3
CCN1C[C@H]2C3(CCN(CC4CCOCC4)CC3)CC[C@@]2(C(=O)N2CCCC2)C1 | 8
CCc1ccccc1NC(=O)N1CCC2(CC1)NC(=O)c1ccccc1N2CC | -32
Cc1nc(-c2cc(S(=O)(=O)NCCCN3CCCC(C)C3)c(C)s2)sc1C (centres undefined) | -21
Cc1nn(C)c(C)c1-c1ccnc(NCCN2CCN(C(C)C)CC2)n1 | -2
CCN(CC)CCOC(=O)C(c1ccccc1)C1CCCCC1 (centres undefined) | -77*!
COc1ccccc1-c1noc(-c2c(O)c3cc(F)ccc3n(C)c2=O)n1 | -29
CN1C(=O)c2cc(NC(=O)NCc3ccccc3)ccc2OC[C@H]2O[C@H](CC(=O)NCC3CCCCC3)CC[C@H]21 | -47
O=S(=O)(NCc1csc2ccc(Cl)cc12)c1ccccc1 | -14
COc1ccc(Cc2ncc3c(n2)CN(Cc2cc4n(n2)CCNC4)C3)cc1 | 6
SMILES | Tg IFNy HTS
Cc1ccc(-c2coc(-c3ccc(NS(=O)(=O)c4ccc(Br)cc4)cc3)n2)cc1C | 51
Cc1oc(-c2ccccc2)nc1Cc1noc(-c2ccncc2)n1 | 7
CCc1cc(C2CCCN2C(=O)Cn2nc(C(F)(F)F)c3c2CCCC3)on1 (centres undefined) | 0
COc1ccc(-c2nn(CN3CCCCC3)c(=S)n2-c2ccccc2)cc1 | 21
CC(C)CN1C(=O)CCc2cc(NS(=O)(=O)c3ccc(F)cc3F)ccc21 | -4
Cc1cc(C(=O)NCC2CCN(c3cnn(C)c(=O)c3)C2)ccc1O (centres undefined) | -12
Cc1oc(-c2ccc(C(=O)NCCN(C)C)cc2)nc1CN1CCc2ccccc21 | -112*
Cc1ccc(NC(=O)Cn2c(=O)cc(C(=O)N3CCOCC3)c3ccccc32)c(C)c1 | -1
O=C(c1ccc2c(c1)CCC(=O)N2Cc1ccccc1)N1CCN(c2ccc(F)cc2)CC1 | -108*
O=C(CCn1cnc2ccccc2c1=O)NCc1cnn2ccccc12 | 5
CCc1cc(=O)[nH]c(NC2CCN(C(=O)N3c4ccccc4Sc4ccccc43)CC2)n1 | -117*
N#Cc1cccc(CN2CCC3(CC(NS(=O)(=O)C4CC4)C3)C2)c1 (centres undefined) | -2
Cn1nccc1C(=O)N1CCC2(CC1)Nc1cc(F)ccc1-n1cccc12 | 63
Cc1nc(CC(NC(=O)c2cc(C(C)(C)C)[nH]n2)c2ccc(Cl)cc2)cc(=O)[nH]1 (centres undefined) | 7
COc1cc(NC(=O)Cn2c(=O)cc(C(=O)N3CCCC3)c3ccccc32)cc(OC)c1 | 6
COCc1cc(C)nc(SCC(=O)Nc2cccc3c2CCCC3)c1C#N | 121
CC(=O)N1CCCn2nc(C(=O)NC(C)Cc3cc(C)[nH]n3)cc2C1 (centres undefined) | -4
COc1ccc(-c2ccc(N)nc2)c(C)c1 | 5
COc1ccc(C(=O)Nc2ccc(-c3nc(Cn4nc(C)c(C)c4C)c(C)o3)cc2)cc1 | -93*
COC(=O)c1c(NCCC(C)C)c2cc(F)ccc2[nH]c1=O | -20
CCOc1cccc(C2c3[nH]c4ccccc4c3CCN2C(=O)c2ccc(Br)cc2)c1 (centres undefined) | -98*
CCCCCCOC(=O)/N=C(/N)c1ccc(NCc2nc3cc(C(=O)N(CCC(=O)OCC)c4ccccn4)ccc3n2C)cc1 | -1
CCOC(=O)c1cc(C)nc2c1c(=O)n(Cc1nc(-c3ccccc3C)oc1C)c(=O)n2C | -45
CC(Cn1cnc2c3cc(F)ccc3n(CC(=O)NC3CCCC3)c2c1=O)c1ccccc1 (centres undefined) | -102*
Cc1csc([C@H]2C[C@H]3CCN(C(=O)c4cnccn4)C[C@@H]3O2)n1 | -47
SMILES | Tg IFNy HTS
Cc1oncc1C(=O)NC1CC2(CCN(C)CC2)Oc2ccccc21 (centres undefined) | 0
CC(=O)N1CC(=O)N(c2ccccc2)CC12CCN(CC1CCOCC1)C2 (centres undefined) | -86*
CCc1ccc(CNC(=O)Cn2ncc3c(N4CCCCC4)ncnc32)cc1 | 168
O=C(Cn1ccc(=O)[nH]c1=O)NC1CC2(CCOCC2)Oc2ccccc21 (centres undefined) | -37
CC(C)(C(=O)N1CCC(c2ccc(-c3ccc(C(N)=O)cc3)cn2)CC1)c1ccccc1F | 44
Cc1cc(C)n(-c2ncnc3sc(-c4ccccc4)cc23)n1 | -94*
C[C@H](CO)N1C[C@H](C)[C@H](CN(C)C(=O)Nc2ccc(C(F)(F)F)cc2)Oc2ccc(NS(=O)(=O)c3ccc(Cl)cc3)cc2CC1=O | 5
CCCc1cc(CNC(=O)c2cc(-c3cccs3)no2)on1 | -4
COc1ccc2[nH]c(=O)c(CNc3ccc(-c4nc5ccc(C)cc5[nH]4)cc3)cc2c1 | 48
COc1ccc(N2CCN(C(=O)c3csc(-c4ccc(N5CCCC5)nc4)n3)CC2)cc1 | 23
Cc1cccc(CN2CCC(CNc3nc(-c4ccc(Cl)cc4)nc4ccccc34)CC2)c1 | -60
CN(C(=O)c1cc(N2C[C@H]3CC=CC[C@H]3C2)ccn1)C1CCCCC1 | -13
O=C(CO)N1C[C@H]2c3ccccc3C(OCC3CC3)[C@@H]2C1 (some centres undefined) | 8
Cc1ccc(Nc2nc(C(=O)Nc3ccc(F)cc3Cl)nc3ccccc23)cc1 | 60
Cc1ccc(C)c(-c2coc(-c3ccc(NC(=O)C4CCCCC4)cc3)n2)c1 | -41
COc1ccc2cc(Br)ccc2c1CC#N | -107*
CCCn1ncc(C(=O)NCc2ccc(-c3noc(C)n3)cc2)c1C | -14
